We go through 108 sequences from PubChem BioAssay AID1508600 (Functional Genomics Laboratory (NCATS/FGL), 2020).

About 3,700 (7%) of roughly 53,000 sequences were called active. The full list was thinned out, with actives kept by preference. Unmarked numbers belong to inactive results.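 How the source made its calls: active means gene knockdowns whose robust z-score for IL-1 alpha signal is at least 2 or at most -2, so actives lie on both sides; inactive means the rest.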

The assay in a line: Components of the Cytosolic LPS Sensing Pathway: Gene Identification via Genome-wide siRNA Screen.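 Further: robust z of the log signal after scaling to non-targeting control siRNA wells of the plate.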 The conditions noted are these: RAW264.7 macrophages, IL-1a HTRF, actives lie on both sides, screened at 100 nM (by protocol), cells primed 5 h with Pam3CSK4 first. The procedure, abridged:
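Mouse macrophage line RAW264.7 is transfected with siRNA (100 nM final), grown 48h, primed with TLR ligand Pam3CSK4 5 h and given intracellular LipidA 24 h. IL-1a in supernatant is read by HTRF and viability by luminescence.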
(In TR-FRET formats the signal depends on donor and acceptor labels being close together.)
As to GGAAGAGGUCUUUAAUACATT against Kif4, the z-score was 2.86 (active).
The figure for GGUGUUUGGCGAUAAUAAGTT against Zdhhc15 is -0.237; for GGAAAGAAUAGCAGCGUGGTT against Echs1 it is 1.14; for GCGAGACAAUUGUUAUUGATT against Zmym2 it is -1.05.
The value for GGCCAUGGAAGCUGUUGCUTT against Pgam2 was -0.264; that for GGACAGAUGAUGAAGUUGUTT against Hsp90b1 was -2.24 (active); that for GGUUCAGUCAAGAAUUGCUTT against Clec4e was 1.68.
The figure for GCUGUCGAUAGAAAAAAUCTT against Scml2 is 0.566.
Turning to GGGCAAUUUGUUCGACCCATT against Abca2, the z-score is -0.14.
As to GGGCCUGGAAAACAUUGACTT against Ndufa1, the z-score was -0.316.
The figure for CCCAGUGUCAUUCAGUAUUTT against Phactr3 is 2.13 (active); for CCUUCAACACCAGUUUGGGTT against Olfr1393 it is 0.45.
The value for GGAGUGAGACAAUUCUCACTT against Sprr2k was 0.555.
The value for GCUGUACGUUUGCACAUUCTT against Rc3h1 was -2.87 (active); that for GGAGAGCAAAUUAAGUUCATT against Erc1 was 1.01.
With CCUAAAAGACUUUGGAGACTT against Arg2, the z-score was -1.09.
The figure for GGUAGAAGAGAACUGGACATT against Oas1a is 0.228; for GGACCAGCCAUACCUGUGATT against Ndufa7 it is -1.93.
The figure for GGUAAUUGAGCUGAGUUCUTT against Rad54l2 is 0.479; for GUUGUGUUCUGAUUGUUUUTT against Olfr1020 it is 2.03 (active).
The value for GGACCAGGUUUGUUUUUUATT against Stom was 1.03; that for GGAUAGCUCUAUUAUCUCUTT against Serpinb3a was 1.24; that for GGAACAAAGACAUUGCUUUTT against Sf3a3 was -2.77 (active).
Turning to CCAAAUAUGUACUUCAUGGTT against Adipor1, the z-score was -0.147.
The value for GCUCAUUCGUCCUCACAGUTT against Olfr312 was -1.11; that for GCUACUGGUUGGGUUGAAGTT against Tbcd was 1.47; that for GGGCAAGCCACUCAUGUUGTT against Me2 was -0.997.
The value for GGGAAUCUUGGCAUGAUGGTT against Olfr1030 was -0.325; that for CCCACACAAUUCUCAUGGGTT against Olfr366 was 0.661; that for GAGUUCGAUGUUCAGGAGCTT against Ndrg1 was -0.354.
In the case of GGUAUCAAAACAACAGUCCTT against Upk1b, the z-score is -0.709.
The value for GGGAGAUGUAUGCUUGCUCTT against Evi2a was 0.934.
The value for GGCUUGGUGGGACAGAUAUTT against Ccdc51 was -1.82; that for GCCAACCCUGAAAACCCUUTT against Gc was -2.54 (active); that for GGUGGUUUACCAAACGGUGTT against Ces2g was -0.00874.
The value for GGACUGCCUUAAUUAAAGUTT against Coa6 was 1.7; that for GCAGAAUUGAGUCACCCAATT against Sp1 was -2.56 (active).
With GGACGUGUUUUACAAAUACTT against Srsf1, the z-score was -0.979.
On to GGGCGGAGCAUUUUUCUUGTT against Ube2d2b, for which the z-score was 0.483.
The value for GAAAUUAGAACAACUUUGGTT against 3830403N18Rik was 0.442.
The value for GGAUCAAUGCACCUUCCAATT against Gpr85 was 1.61; that for GGAGUUCUUCUUCAAUGAGTT against Kcnd3 was -1.3; that for GCAAUUCAGCUUAUAAGCATT against Mterf2 was -2.79 (active).
The figure for CCGAAUAGUAGAUAUUAGATT against Zbtb1 is -0.628; for GGGUCAUGAAACCUACCUUTT against Hikeshi it is 0.182.
Take CCCUAAGGUGGCAGAAAUCTT against Atp1a2: the z-score is -1.49.
On to GGCUGAAUCACCAGAACAUTT against Ikbke, for which the z-score is -0.644.
For CCUCAAACCAUCAACAACCTT against Six3, the z-score is -2.04 (active).
The value for GCCGCUUAAGAGGGAUUAUTT against Mrpl15 was -0.394; that for GGAUAACCGUAUUAAUUUCTT against Gm2a was 0.709.
In the case of GGUGCUGACUCCGACUAAATT against Nhsl1, the z-score was 1.2.
For the sequence GGAAUGGUCCCUCCAAUGATT against Prpf40b, the z-score was 2.38 (active).
Consider GGAAUCCUUUCCUAAAUUGTT against Lin9, for which the z-score is 0.745.
The value for GGAGAAAGGUUUUGUUAUGTT against Gtf2h2 was 1.5; that for GGCUGUGUCAUCACCAUCUTT against Acot7 was -1.31.
For GCCAUGAGACACCUUCUCUTT against Olfr843, the z-score is -1.96.
The value for GCUAUACGAAGACUUCAGCTT against Hdhd3 was 0.972; that for GCGACCAGCAGGUCAAAAUTT against Hoxd12 was 3.09 (active); that for CGACAAACUACAUAGCAGATT against Brms1 was 0.823.
The value for GGUGGAAAGAGAGAGCUACTT against Slc12a7 was 0.458.
The value for GGAAAACUCAAAGUGCUGATT against Paqr7 was 0.512.
As to GGUUAAAGGUCAGAUUUAGTT against Dapk2, the z-score was 2.54 (active).
The value for GCCUUUGUGAGGAUUAAACTT against Fam83f was -0.000611; that for GGCCAGUUUAAACCAGUCUTT against Frmd6 was 0.583.
As for GCUAAUUCAUGAAUUGAUGTT against Ofd1, the z-score is 1.01.
On to CGUUGUCAUUCACAAGUGATT against Tmprss11e, for which the z-score was 3.02 (active).
With GGAUCAAGAAAAGAUGAAATT against Galnt1, the z-score was -0.858.
The figure for GGACUCUCAAUGAUGAAUATT against Map7d3 is 1.85; for GCUCCGAAGAGCUAAUACUTT against Tmem25 it is 0.944.
The value for GGAAAAAGCAAAUUGAGGATT against Uchl1 was -1.48; that for GCACCAAAUUCACUAGAGUTT against Cd24a was 0.83.
Turning to GGAGAAUUUAGAGCUACCATT against Atg10, the z-score is -1.56.
For GCCGAUUGUCCUAUCUCCATT against Spg7, the z-score is 1.63.
The figure for GGCAUGGAGAGAAGAAAAGTT against Rassf7 is -0.433; for GGAAAUCGAGAGAAAUUCATT against Tead2 it is 2.07 (active).
The value for GGCCUAAACCCUUUCAUCUTT against V1rb6 was -0.0202; that for GGACUUCUUAACCGCCCUGTT against Sirt5 was 0.355; that for GGAAGAGAAAGCAAAGUCATT against Ddx19a was -0.43.
Take GGUACGAAGUCAAAGUGAATT against Dnmt3l: the z-score was 0.0494.
The figure for CGAGAACAGAGGUUUUUAATT against Mxi1 is 0.0641.
The figure for GGAAAAGGCCAUGAAUAUATT against Mmel1 is 0.176; for GGUCCACAGUACCACAUAATT against Tespa1 it is -3.2 (active).
The value for GGCUCUGCUAUUUCUCCUGTT against Olfr17 was -1.16.
GGUUCAACGCAAAGUUCGCTT against Aldh4a1: the z-score was 0.347.
For the sequence GCAUUAGAACAAAGGAUGCTT against Rps19, the z-score was 0.278.
The figure for GGACAUUAAGAGUGGAAAGTT against Nucb1 is 0.777; for GCUAAUGAUACAGAAGUUGTT against Snrpb2 it is 0.661; for CCCACGGAGGCAAUAAAUATT against Crygn it is -0.155.
The figure for CCAUAAGGUAACCUGUACATT against Serpinb1c is -0.244; for CCUCCACUAUACGGUAAGUTT against Pla2g2c it is -3.37 (active); for GGCUUUACGUGACAAAGAUTT against 4933430I17Rik it is 0.266.
The figure for GGGUCCUAAAAAUUCAAUUTT against Decr2 is -0.106; for GCCGUUGCCUUUCAAGGGATT against Inhbe it is -0.112.
For the sequence GGUUCUGCACAUCUGAACATT against Cst3, the z-score was -0.109.
The value for GGCUUGUUUCCAAAAUAGGTT against Rflna was 0.327; that for GGACUUUCGAGACAAGCUGTT against Barhl1 was -1.21.
The figure for GCUAACAGCAUCCUUUUUGTT against Vmn1r50 is -0.843; for GGGAUUGGCUACGACUUCATT against Cbs it is 2.06 (active); for CCCAAGAAGUUUUAUUCUGTT against Zbbx it is -0.221.
The figure for GCUAAAGAUGAGCGUACAUTT against Myh10 is 1.44; for GGAUGUUCAACCUAAACGATT against Ferd3l it is -0.347.
Regarding GCCAAAUCUACUGUUAUUUTT against Fam174a, the z-score was 1.06.
The figure for AUGGUAUACUAUUAUGCUGTT against Mup20 is 1.62; for GGAGGCUCUACUUUUGUAGTT against Olfr611 it is -2.16 (active).
The figure for GGAGACAGAUGAAUGAACCTT against Tifab is 0.0548.
The figure for GCGGAAUUGGAAAAUGCCGTT against Hbs1l is 0.283.
Consider GGUGGCCAAGAAUGUGAAUTT against Cxcl17, for which the z-score is 1.38.
The figure for “GGUCCUAAAGCCUUUUCUATT against Mrpl10” is 0.199.
